This note sets out measurements from PubChem BioAssay (EPA / NIEHS).

Values joined by “and” are separate entries in the source; they are usually repeats but may differ in a detail not shown here. Identical values can stand only once. Where a structure was tested more than once in an assay, its records may differ in their call. Active and inactive are the calls of the source. The calls were made as follows: active = hit-call score of the fitted dose curve at least 0.9, where 1 is the maximum; inactive = score below 0.9.

Read-out in assay [1]: Interleukin 2 (IL2), IL2 (gene 3558)
Put plainly: BSK_BT_xIL2: BioMAP Diversity Plus: BT Assay for Interleukin 2 (IL2) Biomarker Activity (AID 2284245). The conditions noted are these: primary human B cells with PBMC. In a few lines: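 Secreted IL-2 was read by Luminex xMAP from B cells co-cultured with PBMC (human primary) 24 h post-dosing; activity was analysed as gain of signal relative to DMSO vehicle.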

Read-out in assay [2]: Basic fibroblast growth factor (bFGF), FGF2 (gene 2247)
The assay is described as follows: BSK_MyoF_bFGF: BioMAP Diversity Plus: MyoF Assay for Basic fibroblast growth factor (bFGF) Biomarker Activity (AID 2284246). The conditions noted are these: primary human lung fibroblasts. Put shortly:
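bFGF was measured by ELISA in primary human lung fibroblasts 24 h after chemical addition. Signal was analysed as positive-direction change relative to DMSO baseline.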

Read-out in assay [3]: Monokine induced gamma interferon (MIG), CXCL9 (gene 4283)
The assay is described as follows: BSK_KF3CT_MIG: BioMAP Diversity Plus: KF3CT Assay for Monokine induced gamma interferon (MIG) Biomarker Activity (AID 2284248). As to conditions: primary human keratinocytes with fibroblasts. In a few lines: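 Human keratinocyte plus foreskin fibroblast primary co-culture dosed with test chemical for 24 h; MIG level measured by ELISA and fitted in the positive direction against DMSO as baseline.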

Read-out in assay [4]: Vascular cell adhesion molecule 1 (VCAM1), VCAM1 (gene 7412)
The assay is described as follows: BSK_BF4T_VCAM1: BioMAP Diversity Plus: BF4T Assay for Vascular cell adhesion molecule 1 (VCAM1) Biomarker Activity (AID 2284249). As to conditions: primary human bronchial epithelial cells with fibroblasts. In a few lines:
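Cell-surface VCAM-1 quantified by ELISA after 24 h chemical exposure of human bronchial epithelial/dermal fibroblast co-cultures, with SRB staining in parallel wells for cytotoxicity; DMSO baseline, positive-direction fitting.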

Read-out in assay [5]: Collagen I, COL1A1 (gene 1277)
Put plainly: BSK_hDFCGF_CollagenI: BioMAP Diversity Plus: hDFCGF Assay for Collagen I Biomarker Activity (AID 2284250). The conditions noted are these: primary human foreskin fibroblasts. In a few lines: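 Collagen I quantified by ELISA 24 h after chemical dosing of human dermal fibroblast primary cells, with parallel SRB staining (0.1%, TCA-fixed, 560 nm) for overt cytotoxicity.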

Read-out in assay [6]: Interferon-inducible T-cell alpha chemoattractant (ITAC), CXCL11 (gene 6373)
The assay is described as follows: BSK_hDFCGF_ITAC: BioMAP Diversity Plus: hDFCGF Assay for Interferon-inducible T-cell alpha chemoattractant (ITAC) Biomarker Activity (AID 2284251). As to conditions: primary human foreskin fibroblasts. Put shortly: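 I-TAC levels were read by ELISA on human dermal foreskin fibroblast primary cultures 24 h after dosing, analysed against DMSO in the positive direction. Cytotoxicity was assessed alongside by sulforhodamine B total-protein staining.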

Read-out in assay [7]: Plasminogen activator inhibitor-1 (PAI1), SERPINE1 (gene 5054)
Put plainly: BSK_KF3CT_PAI1: BioMAP Diversity Plus: KF3CT Assay for Plasminogen activator inhibitor-1 (PAI1) Biomarker Activity (AID 2284252). As to conditions: primary human keratinocytes with fibroblasts. Put shortly: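 PAI-1 levels quantified by ELISA after 24 h compound exposure of primary human skin keratinocytes co-cultured with fibroblasts. Activity is the gain relative to DMSO; cytotoxicity tracked in parallel cultures via SRB staining.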

Read-out in assay [8]: Monocyte Chemoattractant Protein-1 (MCP1), CCL2 (gene 6347)
The assay is described as follows: BSK_IMphg_MCP1: BioMAP Diversity Plus: IMphg Assay for Monocyte Chemoattractant Protein-1 (MCP1) Biomarker Activity (AID 2284253). The conditions noted are these: primary human endothelial cells with macrophages. In a few lines: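 ELISA readout of MCP-1 at 24 hours in IMphg co-cultures of venular endothelial cells and macrophages, normalised to DMSO; parallel cultures stained with sulforhodamine B for overt cytotoxicity.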

Read-out in assay [9]: Interleukin-8 (IL8), CXCL8 (gene 3576)
Put plainly: BSK_KF3CT_IL8: BioMAP Diversity Plus: KF3CT Assay for Interleukin-8 (IL8) Biomarker Activity (AID 2284254). The conditions noted are these: primary human keratinocytes with fibroblasts. In a few lines: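 Human primary keratinocyte plus foreskin fibroblast co-culture dosed with test chemicals; IL-8 measured by ELISA 24 h after dosing. Activity fitted in the positive direction relative to DMSO negative control.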

Read-out in assay [10]: Eotaxin 3, CCL26 (gene 10344)
Put plainly: BSK_BF4T_Eotaxin3: BioMAP Diversity Plus: BF4T Assay for Eotaxin 3 Biomarker Activity (AID 2284258). As to conditions: primary human bronchial epithelial cells with fibroblasts. In a few lines: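 ELISA measurement of Eotaxin-3 after 24 h chemical exposure in a bronchial epithelial/dermal fibroblast co-culture, with DMSO as baseline. Parallel SRB staining (0.1% SRB after 10% TCA fixation, 560 nm) flagged overt cytotoxicity.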

`C=CC(C)(CCC=C(C)C)OC(C)=O` (centres undefined): the result in assay [1] and in [2] was inactive.

The term AC50 denotes the concentration at which the activity in the assay is half-maximal. For the molecule `C=COC(=O)C(C)(C)CCCCCC`, the outcome in assay [1] was inactive. Besides, the concentration at half-maximal activity (AC50) in [2] was 34.8 µM (active).

As to `Cc1ccc(N=Nc2c(O)ccc3ccccc23)c(C)c1`, the result in [1] and in assay [2] was inactive.

In the case of `CCCCCCCCCCCCCCCCCC[N+](C)(C)Cc1ccccc1`, the values for the AC50 in assay [1] and in assay [2] were 1.97 µM (active) and 3.06 µM (active), respectively.

`CCCCCc1ccc(O)cc1`: the result in [1] was inactive. Also, the AC50 in assay [2] was 28 µM (active).

On to `CCCCC(CC)C(=O)OCCOCCOCCOCCOC(=O)C(CC)CCCC` (centres undefined), for which the AC50 in assay [1] was 0.016 µM (active). Further, the outcome in assay [2] was inactive.

With `Cc1cccc2c1ccc1ccccc12`, the outcome in [1] and in assay [2] was inactive.

In the case of `C=CC(=C)CC/C=C(\C)CCC=C(C)C`, the outcome in assay [1] and in [2] was inactive.

Regarding `COc1cc(OC)nc(NC(=O)NS(=O)(=O)Nc2ccccc2C(=O)N(C)C)n1`, the result in assay [1] and in assay [2] was inactive.

On to `COCN(COC)c1nc(N(COC)COC)nc(N(COC)COC)n1`, for which the outcome in assay [1] and in assay [2] was inactive.

Regarding `COC1=CC(=O)C[C@@H](C)[C@]12Oc1c(Cl)c(OC)cc(OC)c1C2=O`, the outcome in assay [1] and in assay [2] was inactive.

With `O=C1c2ccc(O)c(O)c2C(=O)c2c(O)ccc(O)c21`, the result in assay [1] and in [2] was inactive.

For `OCCN1CN(CCO)CN(CCO)C1`, in assay [1], the AC50 is 31.3 µM (active). In addition, the outcome in [2] was inactive.

Regarding `NC(=NCCCCCCN=C(N)/N=C(\N)Nc1ccc(Cl)cc1)/N=C(\N)Nc1ccc(Cl)cc1`, the AC50 in assay [1] is 8.05 µM (active); in [2], 9.23 µM (active).

Take `CN(C)c1ccc(C(=C2C=CC(=[N+](C)C)C=C2)c2ccccc2)cc1`: the values for the AC50 in [1] and in [2] were 0.432 µM (active) and 0.647 µM (active), respectively.

`O=C(O)C(F)(F)OC(F)(F)C(F)(F)OC(F)(F)C(F)(F)OC(F)(F)C(F)(F)C(F)(F)C(F)(F)F`: the AC50 in assay [1] is 44.9 µM (active); in [2] it was 16.8 µM (active) and 14 µM (active); in [3], 29.6 µM (active) and 27.5 µM (active); in assay [4], 7.4 µM (active) and 6.87 µM (active); in assay [5], 30 µM (active); in assay [6], 11.1 µM (active) and 11.3 µM (active). The AC50 in [7] was 15.9 µM (active) and 18.7 µM (active); in assay [8], 38.2 µM (active) and 24 µM (active); in [10], 7.32 µM (active) and 7.02 µM (active). In addition, the result in assay [1] and in assay [9] was inactive.

Regarding `O=C(NO)c1ccccc1`, the half-maximal activity concentration (AC50) in [1] is 19.2 µM (active). For the same molecule, the result in assay [2] was inactive.

As for `O=C1OC2(c3ccccc31)c1cc(I)c(O)c(I)c1Oc1c2cc(I)c(O)c1I`, in [1], the outcome was inactive. The AC50 in assay [2] is 9.75 µM (active).

In the case of `CC[N+](CC)(CC)Cc1ccccc1`, the result in assay [1] and in [2] was inactive.

In the case of `CC1=NN(c2ccccc2)C(=O)C1`, the result in assay [1] and in assay [2] was inactive.

Consider `C[C@]12CC[C@@H]3c4ccc(O)cc4CC[C@H]3[C@@H]1C[C@@H](O)[C@@H]2O`, for which the result in assay [1] and in assay [2] was inactive.

Regarding `O=P(O)(O)CCC(F)(F)C(F)(F)C(F)(F)C(F)(F)C(F)(F)C(F)(F)C(F)(F)C(F)(F)F`, the outcome in [1], in assay [2], in [3], in [4], in assay [5] and in [6] was inactive. Also, the outcome in [7], in assay [8], in [9] and in assay [10] was inactive. Besides, the AC50 is 236 nM (active) in [6] and 8.05 µM (active) in assay [10].

For the molecule `C=CC(=O)OCCC(F)(F)C(F)(F)C(F)(F)C(F)(F)C(F)(F)C(F)(F)C(F)(F)C(F)(F)F`, the result in assay [1], in assay [2], in assay [3], in assay [4], in assay [5] and in assay [6] was inactive. Further, the outcome in assay [7], in [8], in assay [9] and in [10] was inactive. In addition, the AC50 in assay [9] was 16.9 µM (active).

Consider `O=C1NS(=O)(=O)c2ccccc21`, for which the outcome in assay [3], in assay [5], in assay [6], in [7] and in [9] was inactive.

Turning to `CN(Cc1cnc2nc(N)nc(N)c2n1)c1ccc(C(=O)N[C@@H](CCC(=O)O)C(=O)O)cc1`, the result in assay [1], in assay [2], in assay [3], in [4], in assay [5] and in assay [6] was inactive. The outcome in assay [7], in assay [8], in [9] and in [10] was inactive.

As to `Oc1c(Cl)cc(Cl)cc1Sc1cc(Cl)cc(Cl)c1O`, the AC50 was 2.92 µM (active) and 2.86 µM (active) in assay [3]; 1.32 µM (active) and 960 nM (active) in assay [5]; 1.25 µM (active) and 1.44 µM (active) in assay [6]; 1.67 µM (active) and 1.83 µM (active) in [7]. Moreover, in [9], the outcome was inactive.
